Assay results taken from PubChem BioAssay (EPA / NIEHS).
Several values for one entry are separate records, joined by “and”; a condition that tells them apart may be missing. Identical values can stand only once. Activity calls are given as the source filed them. Rule for the calls: active = hit-call score of the fitted dose curve at least 0.9, where 1 is the maximum; inactive = score below 0.9.

Assay: CCTE_Shafer_MEA_dev_burst_rate: CCTE's Neural Network Formation Assay for Burst Rate, Shafer Lab (AID 2284042)
Procedure: CCTE_Shafer_MEA_dev assay is conducted using Axion Biosystems 48 well microelectrode array (MEA) plates and Maestro recording system. Each well of the MEA plate contains a grid of 16 microelectrodes embedded in the culture surface. Electrically active cells, such as neurons, can be cultured over the electrodes, and electrical activity in these cells can be recorded extracellularly. The spontaneous firing of neurons is captured from each electrode on a microsecond timescale providing both temporally and spatially precise data. […] The CCTE_Shafer_MEA_dev assay uses primary cultures of rat cortical neurons. Recordings are made on days post-plating 5, 7, 9 and 12. As these cultures mature over time, neural networks develop functional activity and form cohesive networks in which electrical activity can be highly coordinated. CCTE_Shafer_MEA_dev_burst_rate is 1 of 19 assay components of the CCTE_Shafer_MEA_dev assay. It measures the frequency of single-electrode bursts (temporally-clustered groups of action potential firing) as the total number of bursts divided by the length of the recording in a microelectrode array (MEA) using Axion Biosystems Maestro 768 channel amplifier with the AxIS adaptive spike detector. The mean bursting rate is averaged across the active electrodes to report a well-mean value. To collapse across multiple recordings made on days post-plating 5, 7, 9 and 12, the trapezoidal area-under-the-curve of the component is calculated.Data from the assay component CCTE_Shafer_MEA_dev_burst_rate was analyzed into 1 assay endpoint. This assay endpoint, CCTE_Shafer_MEA_dev_burst_rate, was analyzed in the negative analysis fitting direction relative to DMSO as the negative control and baseline of activity. Using a type of functional reporter, gain or loss-of-signal activity can be used to understand electrical activity.
On the day prior to culture, each well was coated thoroughly with 150 uL of 0.05% polyethyleneimine (PEI, Sigma Cat P3143) in 50 mM HEPES (Sigma Cat H7523) at a pH of 8. The plate was incubated at 37C for one hour. PEI was rinsed out with 500 uL of sterile water three times. Plates were stored at 4C until the day of culture. This culture was plated at a seeding density of 1.5 x 10^5 cells/well on a 48-well MEA plate, prepared as described above. Cells were administered via a 25 uL media/laminin ([…]; Sigma Cat L2020-1MG) drop directly onto the microelectrode array, as adding the cells with the laminin results in better attachment than pre-coating with laminin. After 2 hours, an additional 475 uL of cortical media was added and the cells returned to the incubator. Exposure starts at day 0 of plating and is continued over twelve days of network development until the experiment is terminated. Cells are fed with fresh medium on DIV 5 and 9, following the recordings on those days. The entire volume of media in the well is exchanged and any vehicle or compound treatment is renewed. Complete details are found in OP-NHEERL/ISTD/SBB/TJS/2015-03-r0 (available on request, email shafer.tim@epa.gov). Measurement of the electrical activity is non-invasive, and recordings can be made from the same plate over multiple different days of the culture. In cortical neurons, this allows for the measurement of extracellular action potentials over the period during which networks form in the MEA plate.
For `CC1(C)S[C@@H]2[C@H](NC(=O)[C@H](N)c3ccc(O)cc3)C(=O)N2[C@H]1C(=O)O`, the outcome was “inactive”.
With `CC[C@H](C)C(=O)O[C@H]1CCC=C2C=C[C@H](C)[C@H](CC[C@@H]3C[C@@H](O)CC(=O)O3)[C@H]21` the AC50 was 253 nM (active) and 2.69 µM (active).
In the case of `c1ccc2cc3c4ccccc4c4ccccc4c3cc2c1`, the outcome is reported as “inactive”.
For `NC(N)=Nc1nc(CSCCC(N)=NS(N)(=O)=O)cs1`, the outcome was “inactive”.
For `CC(C)(C)NCC(O)c1cc(O)cc(O)c1` (stereo not given), the outcome was “inactive”.
With `[Cl-].[Cl-].[NH2-].[NH2-].[Pt+4]` the outcome was “inactive”.
In the case of `CN(C)CCC(c1ccc(Cl)cc1)c1ccccn1` (stereo not given), the outcome is reported as “inactive”.
For `C[C@@H]1C[C@H]2[C@@H]3CCC4=CC(=O)C=C[C@]4(C)[C@@]3(F)[C@@H](O)C[C@]2(C)[C@@]1(O)C(=O)CO`, the outcome was “inactive”.
With `CN(C)C(=O)C(CCN1CCC(O)(c2ccc(Cl)cc2)CC1)(c1ccccc1)c1ccccc1` the AC50 was 41.8 nM (active) and 92.4 nM (active) and 335 nM (active).
For `CNCCC(Oc1ccc(C(F)(F)F)cc1)c1ccccc1` (stereo not given), the AC50 was 2770 nM (active).
In the case of `COc1ccc2cc3[n+](cc2c1OC)CCc1cc2c(cc1-3)OCO2`, the AC50 is reported as 92.8 nM (active).
For `Cc1c(O)cccc1C(=O)N[C@@H](CSc1ccccc1)[C@H](O)CN1C[C@H]2CCCC[C@H]2C[C@H]1C(=O)NC(C)(C)C`, the AC50 was 664 nM (active).
For `C[C@H](CS)C(=O)N1CCC[C@H]1C(=O)O`, the outcome was “inactive”.
In the case of `CC1(C)S[C@@H]2[C@H](NC(=O)[C@H](N)c3ccccc3)C(=O)N2[C@H]1C(=O)O`, the outcome is reported as “inactive”.
For `c1cc2ccc3ccc4ccc5cccc6c(c1)c2c3c4c56`, the outcome was “inactive”.
